Measured values taken from PubChem BioAssay.
Numbered stars: 1 amine (or outer) side, 2 acyl side, 3 side chain; on linkers, the order of the positions; unused ones are H or OH. Bridge positions count the residues as written; N and C are the ends. Square brackets hold non-standard residues; d marks the D form. Peptide text beside a SMILES is read from it. * marks the point of attachment. ξ: configuration not given here. ΔAla(E,3-NHCONH2) = NC(=O)N/C=C(/N)C(=O)O; X1 = NC1=NCCC(C(N[*:1])C(=O)[*:2])N1; Heptanoyl(6-Me) = CC(C)CCCCC(=O)*; ξβ3hOrn = NCCCC(N)CC(=O)*; Orn = NCCC[CH](N)C(=O)O; Dab = NCC[CH](N)C(=O)O; Dap = NC[CH](N)C(=O)O

Assay: EMT-state selective cytotoxicity in co-culture – imaging, PC-3E GFP, TEM4-18 mCherry, primary screen (AID 1345086);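 further: cells exposed to compound for 72 h before imaging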
Conditions: PC-3E GFP / TEM4-18 mCherry co-culture, imaging cell counts; measured here: epithelial PC-3E GFP cell survival; at 1 µM

Structure (SMILES) | normalised cell number
CO/N=C(\C(=O)NC1C(=O)N2C(C(=O)OCOC(=O)C(C)(C)C)=C(/C=C\c3scnc3C)CSC12)c1csc(N)n1 (configuration not stated) | 1.21
CC(C)CC1NC(=O)C(CCCN)NC(=O)C(C(C)C)NC(=O)C2CCCN2C(=O)C(Cc2ccccc2)NC(=O)C(CC(C)C)NC(=O)C(CCCN)NC(=O)C(C(C)C)NC(=O)C2CCCN2C(=O)C(Cc2ccccc2)NC1=O (configuration not stated) (cyclo(FPV[Orn]LFPV[Orn]L); configuration not given here) | 0.39
CN(Cc1cnc2nc(N)nc(N)c2n1)c1ccc(C(=O)NC(CCC(=O)O)C(=O)O)cc1 (configuration not stated) | 1.15
CC(=O)OC1CCC2C3CCc4cc(O)ccc4C3CCC12C (configuration not stated) | 1.2
O=C1O[C@H](C(O)CO)C(O)=C1O (some centres not stated) | 1.04
CO/N=C(/C(=O)N[C@@H]1C(=O)N2C(C(=O)O)=C(CSc3nc(=O)c(O)nn3C)CS[C@H]12)c1csc(N)n1 | 1.02
NCCCC(N)CC(=O)NCC1NC(=O)C(CO)NC(=O)C(N)CNC(=O)C(C2CCN=C(N)N2)NC(=O)/C(=C\NC(N)=O)NC1=O (stereo not drawn) (H-[Dap]S[Dap](ξβ3hOrn)[ΔAla(E,3-NHCONH2)][X1]; lactam 1-C; configuration not given here) | 1.11
CCCCCCCCCCCCCCCC(=O)O[C@@H]1[C@@H](O)[C@@H](O)C([C@H](NC(=O)[C@@H]2C[C@@H](CCC)CN2C)[C@H](C)Cl)O[C@@H]1SC (some centres not stated) | 1.03
CO/N=C(/C(=O)NC1C(=O)N2C(C(=O)OC(C)OC(C)=O)=C(COC(N)=O)CSC12)c1ccco1 (configuration not stated) | 0.93
O=C(N[C@@H](CO)[C@H](O)c1ccc([N+](=O)[O-])cc1)C(Cl)Cl | 1.15
C[C@]12C=CC(=O)C=C1CCC1C2[C@@H](O)C[C@@]2(C)C1CC[C@]2(O)C(=O)COC(=O)CCC(=O)O (some centres not stated) | 1.15
CC(=O)O[C@@]12CO[C@@H]1C[C@H](O)[C@@]1(C)C(=O)[C@H](O)C3=C(C)[C@@H](OC(=O)[C@H](O)[C@@H](NC(=O)OC(C)(C)C)c4ccccc4)C[C@@](O)([C@@H](OC(=O)c4ccccc4)C12)C3(C)C (some centres not stated) | 0.16
CC(C)(Oc1ccc(C(=O)c2ccc(Cl)cc2)cc1)C(=O)O | 1.09
CC1=C(C(=O)O)N2C(=O)[C@@H](NC(=O)C(N)c3ccc(O)cc3)[C@H]2SC1 (some centres not stated) | 1.16
CCC(=O)OCC(=O)[C@@]1(OC(=O)CC)[C@@H](C)CC2C3CCC4=CC(=O)C=C[C@]4(C)C3(F)[C@@H](O)C[C@@]21C (some centres not stated) | 1.03
C/C=C\C1=C(C(=O)O)N2C(=O)C(NC(=O)C(N)c3ccc(O)cc3)C2SC1 (configuration not stated) | 0.97
C[C@H]1CC2C([C@@H](O)C[C@@]3(C)C2CC[C@]3(O)C(=O)COC(=O)CCC(=O)O)[C@@]2(C)C=CC(=O)C=C12 (some centres not stated) | 1.3
NCC1CCCCC1CC(=O)O (configuration not stated) | 1.27
CC1=C(C(=O)O)N2C(=O)[C@@H](NC(=O)[C@H](N)C3=CCC=CC3)C2SC1 (some centres not stated) | 1.13
CC[C@@H]1OC(=O)C[C@@H](O)[C@H](C)[C@@H](O[C@@H]2O[C@H](C)[C@@H](O)[C@H](N(C)C)[C@H]2O)[C@@H](CCN2C[C@H](C)C[C@H](C)C2)C[C@@H](C)C(=O)/C=C/C(C)=C\[C@@H]1CO[C@@H]1O[C@H](C)[C@@H](O)[C@@H](OC)[C@H]1OC | 1.1
CCC(C)C1NC(=O)C(CCN)NC(=O)C(NC(=O)C(CCN)NC(=O)C(NC(=O)C(CCN)NC(=O)CCCCC(C)C)C(C)O)CCNC(=O)C(C(C)O)NC(=O)C(CCN)NC(=O)C(CCN)NC(=O)C(C(C)CC)NC1=O (configuration not stated) ({Heptanoyl(6-Me)}-[Dab]T[Dab][Dab][Dab]II[Dab][Dab]T; lactam 4-C; configuration not given here) | 1.14
COc1cc(NS(C)(=O)=O)ccc1Cc1c2ccccc2nc2ccccc12 | 0.32
C[C@H](N[C@@H](CCc1ccccc1)C(=O)O)C(=O)N1CCC[C@H]1C(=O)O | 1.17
CC(CCC(=O)O)[C@H]1CCC2C3C(=O)C[C@@H]4CC(=O)CC[C@]4(C)C3CC(=O)[C@@]21C (some centres not stated) | 0.93
CC1OC1P(=O)(O)O (configuration not stated) | 1.06
CC1C/C=C/C=C/C=C/C=C/C(O[C@@H]2O[C@H](C)[C@@H](O)[C@H](N)[C@@H]2O)CC2OC(O)(CC(O)CC3OC3/C=C/C(=O)O1)CC(O)C2C(=O)O (some centres not stated) | 1.04
CC(=O)OCC(=O)[C@@]1(OC(C)=O)[C@@H](C)CC2C3C[C@H](F)C4=CC(=O)C=C[C@]4(C)[C@@]3(F)[C@@H](O)C[C@@]21C (some centres not stated) | 1.13
